In all, about 5,500 compounds went through this assay and about 2,000 (36%) were called active. Another 18% or so got no clear call; they are omitted. The list shows a part of the results. A number with no mark means an inactive call. Rule as the data show it: active = normalized growth mostly below about 0.91 (no sharp cut-off); inconclusive = no clear call, values can overlap the other calls; inactive = mostly above about 0.92.
Test: chemical genetic growth profiling, strain panel (AID 1159580);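 also: tested at 20 µM; growth read once vehicle control cultures reached saturation at 30 °C; 1 = growth at the plate median or of vehicle wells; lower values mean less growth of the strain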
Details: S. cerevisiae deletion strains, growth OD
[1] = locus YAL040C, strain CLN3, active compounds read low
[2] = locus YCL061C, strain MRC1 (second series), active compounds read low
[3] = locus YDR363W, strain ESC2, active compounds read low
[4] = locus YER002W, strain NOP16, active compounds read low
[5] = locus YGR229C, strain SMI1, active compounds read low
[6] = locus YMR307W, strain GAS1, active compounds read low
[7] = locus YNL153C, strain GIM3, active compounds read low
[8] = locus YNL175C, strain NOP13, active compounds read low
[9] = locus YNL197C, strain WHI3, active compounds read low
[10] = locus YNL224C, strain SQS1, active compounds read low
[11] = locus YOR083W, strain WHI5 (second series), active compounds read low
[12] = locus YNL322C, strain KRE1, active compounds read low

Compound	normalized growth [1]	normalized growth [2]	normalized growth [3]	normalized growth [4]	normalized growth [5]	normalized growth [6]	normalized growth [7]	normalized growth [8]	normalized growth [9]	normalized growth [10]	normalized growth [11]	normalized growth (locus YPL055C, strain LGE1, active compounds read low)	normalized growth [12]	normalized growth (locus YDR150W, strain NUM1, active compounds read low)	normalized growth (locus YJR075W, strain HOC1, active compounds read low)	normalized growth (locus YMR263W, strain SAP30, active compounds read low)	normalized growth (locus YNL128W, strain TEP1, active compounds read low)	normalized growth (locus YPL241C, strain CIN2, active compounds read low)
CCCN1CCc2cccc3c2[C@H]1Cc1ccc(O)c(O)c1-3	0.955	0.516 (active)	0.79 (active)	0.975	0.186 (active)	0.481 (active)	0.534 (active)	0.96	0.985	0.996	0.631 (active)	0.23 (active)	–	–	–	–	–	–
CCCN1CC[C@@H]2c3cc(O)ccc3CC[C@@H]21	1.02	1.01	1.01	1.01	–	1	1.04	1.01	1.01	1.02	1.01	–	1.01	–	–	–	–	–
CCCN1CCOC2c3cc(O)ccc3OCC21 (centres undefined)	0.983	0.993	0.96	1	1.03	1.02	–	0.984	0.975	1	0.983	–	0.994	0.988	1.01	1	0.993	0.998

Source: PubChem BioAssay AID1159580 (chemical genetic matrix, 2015)
